The entries come from a sample that favours the strongest signals as a whole.

Chain of Aggrecan (Rattus norvegicus), NP_071526 (chain, as listed by the source): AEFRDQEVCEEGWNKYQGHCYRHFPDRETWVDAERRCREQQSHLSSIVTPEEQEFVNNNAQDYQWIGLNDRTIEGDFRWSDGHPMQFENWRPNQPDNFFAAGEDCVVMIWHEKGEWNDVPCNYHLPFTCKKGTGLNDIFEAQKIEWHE
Chain of C3b (Homo sapiens), P01024 (P01024 23-667): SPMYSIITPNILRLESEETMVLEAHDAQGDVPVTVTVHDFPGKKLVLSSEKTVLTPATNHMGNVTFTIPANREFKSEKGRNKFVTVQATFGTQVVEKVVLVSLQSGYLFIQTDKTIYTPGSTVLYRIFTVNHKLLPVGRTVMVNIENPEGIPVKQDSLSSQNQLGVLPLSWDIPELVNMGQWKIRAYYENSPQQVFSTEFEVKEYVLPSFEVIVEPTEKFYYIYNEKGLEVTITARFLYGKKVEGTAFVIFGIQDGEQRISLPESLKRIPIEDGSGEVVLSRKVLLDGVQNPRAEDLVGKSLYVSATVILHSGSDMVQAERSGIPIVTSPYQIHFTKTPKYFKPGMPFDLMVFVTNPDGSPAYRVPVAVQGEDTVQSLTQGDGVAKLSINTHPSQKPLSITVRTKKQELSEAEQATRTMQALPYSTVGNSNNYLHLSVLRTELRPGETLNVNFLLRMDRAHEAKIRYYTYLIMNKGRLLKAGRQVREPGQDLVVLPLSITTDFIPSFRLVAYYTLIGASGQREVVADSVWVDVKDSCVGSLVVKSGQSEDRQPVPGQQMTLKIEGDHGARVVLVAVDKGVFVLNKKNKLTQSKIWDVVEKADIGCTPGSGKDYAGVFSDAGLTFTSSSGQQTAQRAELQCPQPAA
Chain of Avaren (Actinomycete K97) (chain, as listed by the source): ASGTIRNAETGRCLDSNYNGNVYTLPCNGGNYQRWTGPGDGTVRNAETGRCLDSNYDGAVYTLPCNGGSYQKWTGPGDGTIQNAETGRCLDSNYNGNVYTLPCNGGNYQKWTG
Chain of 6RG (Lolium perenne) (chain, as listed by the source): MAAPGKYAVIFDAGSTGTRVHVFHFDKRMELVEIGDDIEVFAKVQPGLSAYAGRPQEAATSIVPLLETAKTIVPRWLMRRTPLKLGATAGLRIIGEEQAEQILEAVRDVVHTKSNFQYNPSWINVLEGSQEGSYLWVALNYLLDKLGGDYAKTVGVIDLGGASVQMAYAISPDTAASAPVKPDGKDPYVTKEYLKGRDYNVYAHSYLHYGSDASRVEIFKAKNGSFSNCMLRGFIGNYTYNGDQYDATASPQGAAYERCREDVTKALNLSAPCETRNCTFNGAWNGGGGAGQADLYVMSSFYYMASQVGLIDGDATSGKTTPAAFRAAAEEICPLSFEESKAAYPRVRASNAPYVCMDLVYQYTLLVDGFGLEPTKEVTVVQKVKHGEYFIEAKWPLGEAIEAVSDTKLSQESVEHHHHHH
Chain of Neurocan (Homo sapiens), O14594 (O14594 other isoform, or with tags, fused parts or gaps): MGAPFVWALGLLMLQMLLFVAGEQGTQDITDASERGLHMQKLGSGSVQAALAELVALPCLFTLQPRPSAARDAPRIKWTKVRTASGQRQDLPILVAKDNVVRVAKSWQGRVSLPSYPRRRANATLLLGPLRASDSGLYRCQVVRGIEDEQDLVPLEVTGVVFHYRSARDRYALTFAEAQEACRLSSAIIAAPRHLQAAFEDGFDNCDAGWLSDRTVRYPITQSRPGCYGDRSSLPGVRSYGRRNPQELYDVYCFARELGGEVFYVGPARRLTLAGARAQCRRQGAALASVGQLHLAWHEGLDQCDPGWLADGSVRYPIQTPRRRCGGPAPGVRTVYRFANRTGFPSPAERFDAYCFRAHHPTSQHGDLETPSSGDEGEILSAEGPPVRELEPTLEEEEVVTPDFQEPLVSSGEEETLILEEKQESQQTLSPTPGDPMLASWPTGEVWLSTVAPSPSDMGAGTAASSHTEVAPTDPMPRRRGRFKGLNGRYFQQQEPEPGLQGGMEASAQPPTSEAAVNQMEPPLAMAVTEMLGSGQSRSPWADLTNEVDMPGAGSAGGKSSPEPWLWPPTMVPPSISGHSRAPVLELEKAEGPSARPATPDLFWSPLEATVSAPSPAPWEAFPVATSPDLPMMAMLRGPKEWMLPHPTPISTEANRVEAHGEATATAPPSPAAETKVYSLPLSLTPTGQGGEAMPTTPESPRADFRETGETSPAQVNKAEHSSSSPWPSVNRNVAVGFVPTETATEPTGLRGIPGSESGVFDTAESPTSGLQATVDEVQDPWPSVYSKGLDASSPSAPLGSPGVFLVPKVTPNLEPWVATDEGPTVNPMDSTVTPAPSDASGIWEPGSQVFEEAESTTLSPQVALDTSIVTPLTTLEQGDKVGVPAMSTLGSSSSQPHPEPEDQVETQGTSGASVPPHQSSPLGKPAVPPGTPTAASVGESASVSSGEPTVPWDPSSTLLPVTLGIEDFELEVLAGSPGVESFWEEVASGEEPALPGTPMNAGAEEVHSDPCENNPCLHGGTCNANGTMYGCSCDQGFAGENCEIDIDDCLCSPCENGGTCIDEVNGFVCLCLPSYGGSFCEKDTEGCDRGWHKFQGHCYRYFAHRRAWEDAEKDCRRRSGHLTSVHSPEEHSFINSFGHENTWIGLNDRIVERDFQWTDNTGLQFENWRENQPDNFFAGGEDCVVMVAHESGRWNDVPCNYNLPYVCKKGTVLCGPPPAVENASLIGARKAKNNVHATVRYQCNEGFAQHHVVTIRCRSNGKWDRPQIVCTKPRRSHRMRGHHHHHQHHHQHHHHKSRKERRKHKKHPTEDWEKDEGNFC
Chain of Regenerating Gene IV (Homo sapiens), Q9BYZ8 (Q9BYZ8 whole entry, looked up): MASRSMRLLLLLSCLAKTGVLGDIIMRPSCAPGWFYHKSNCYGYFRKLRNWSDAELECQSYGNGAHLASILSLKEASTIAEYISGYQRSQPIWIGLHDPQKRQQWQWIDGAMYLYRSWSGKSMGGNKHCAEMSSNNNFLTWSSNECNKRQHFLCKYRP

One assay relates to Gal(b1-3)GlcNAc(b1-3)Gal(b1-4)Glc. Put plainly: glycan array binding signal (z-score within array); higher = stronger binding. The note with it: glycan notation: IUPAC condensed, linker removed. The gist of the method: (§1)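 From the Consortium for Functional Glycomics database, 3228 arrays were curated, keeping only those whose protein sequence was available. Binding is given as a within-array Z-score averaged across arrays sharing a protein sequence and across linkers. Negative Z-scores can be read as non-binding.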
Consider 6RG (Lolium perenne), for which the “glycan array binding signal (z-score)” value came to 6.36. On the same count and under the same terms, the figure for Avaren (Actinomycete K97) is 0.952; for Aggrecan (Rattus norvegicus), NP_071526 it is 0.002.

The test system of the next assay is Gal(b1-3)[Fuc(a1-4)]GlcNAc(b1-3)Gal(b1-3)[Fuc(a1-4)]GlcNAc. The description is as above. The settings on record: glycan notation: IUPAC condensed, linker removed. The gist of the method:
as §1
As to Neurocan (Homo sapiens), O14594, the “glycan array binding signal (z-score)” value turned out to be 2.48. Regarding C3b (Homo sapiens), P01024, the “glycan array binding signal (z-score)” value stood at 0.483. Still for that read-out and setting: the figure for “Regenerating Gene IV (Homo sapiens), Q9BYZ8” is -0.411. Consider Aggrecan (Rattus norvegicus), NP_071526, for which the “glycan array binding signal (z-score)” value amounted to 0.137.
